Peg3 prom inh-1 = Peg3 promoter activity inhibition; 1.7% of 360,000 active; inhibition, % at 20 µM; HeLa PEG-Prom luciferase reporter, luminescence, overnight;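 active means inhibition of at least 50% at 20 µM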
HIF-2a block = HIF-2a inhibition; 786-0 RCC cells HIF-2a reporter, luciferase luminescence, overnight; inhibition, % at 18.8 µM; 0.72% of 360,000 active; AID 624352;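 active means inhibition of the luminescence signal of 40% or more relative to plate controls, in a single-dose primary screen at 18.75 µM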
KKLEB cytotox = counter-screen for CF NF-kB inhibitors: cytotoxicity | KKLEB CF airway cells viability, ATPlite luminescence, overnight; hits give low values; cells stimulated with P. aeruginosa culture filtrate | 0.36% of 360,000 active | activity change (cytotoxicity), % at 5 µM | AID 602141;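 active means corrected activity change at or below -50% at 5 µM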
LMP1 NFkB inh = inhibitors of Epstein-Barr LMP1-induced NF-kappaB reporter | inhibition, % at 12.5 µM | 0.69% of 350,000 active | LMP1-induced NF-kappaB luciferase reporter cells, luminescence; in the data active means inhibition above about 41%
Shn3 3UTR inh = Schnurri-3 reporter inhibition in Clone20 osteoblasts. AID 588674. Clone20 osteoblast Shn3 3'UTR firefly luciferase, 24 h. inhibition, % at 12.5 µM. 0.52% of 360,000 active;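 active means mean inhibition of at least 75% with every replicate also reaching 75%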
CF NFkB inh = inhibitors of cystic fibrosis induced NF-kB | KKLEB NF-kB-GFP reporter, PAF-induced, GFP fluorescence overnight | inhibition, % at 5 µM | 0.86% of 360,000 active | AID 588850;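 active means at least 50% inhibition at 5 µM, scaled per plate between neutral and stimulator controls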;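 further: PAF is a Pseudomonas aeruginosa culture filtrate used as stimulus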
Peg3 prom inh-2 = confirmation of Peg3 promoter inhibitors | HeLa PEG-Prom luciferase reporter, luminescence, overnight | shares compounds with Peg3 prom inh-1 | AID 602417 | 84% of 1,300 active | inhibition, % at 20 µM;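 active means at 20 µM dose, 40% or more inhibition averaged across four replicates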
CF NFkB conf = confirmation of cystic fibrosis induced NF-kB inhibitors. inhibition, % at 5 µM. 64% of 1,300 active. shares compounds with CF NFkB inh. KKLEB CF airway cells, PAF-induced NF-kB-GFP fluorescence, overnight; in the data active means inhibition above about 40%;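 further: stimulus PAF is a Pseudomonas aeruginosa filtrate and not platelet activating factor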
Large screens that a line does not name were inactive (follow-up assays come after a bar, where shown). In the library only some 2.9% were active in any assay of this set; here they are far more common.

O=C(CNS(=O)(=O)c1ccc(Br)s1)N1CCC2(CC1)OCCO2	none (no result: Shn3 3UTR inh)
COc1ccccc1-n1c(O)c(/C=N/NC(=S)Nc2ccccc2)c(=O)[nH]c1=S	none
CCOC(=O)[C@]12Cc3cc(C)ccc3[C@H]1N(Cc1ccccc1)C(=O)c1ccccc12	Peg3 prom inh-1 65 | Peg3 prom inh-2 inactive
COc1cc2nc(CN3CC=C(c4ccccc4)CC3)[nH]c(=O)c2cc1OC	Peg3 prom inh-1 102, CF NFkB inh 69 | Peg3 prom inh-2 94
COc1ccc(-c2nc3ccccc3c(=O)n2-c2cccnc2)cc1	none
CCCCn1nnnc1C(CCSC)N1CCC(n2c(=O)[nH]c3ccccc32)CC1 (stereo not drawn)	Peg3 prom inh-1 52 (no result: LMP1 NFkB inh) | Peg3 prom inh-2 68
CCCCn1nnnc1C(C1CC1)N1CCC(n2c(=O)[nH]c3ccccc32)CC1 (stereo not drawn)	none (no result: LMP1 NFkB inh)
CCOC(=O)[C@]12Cc3cc(OC)ccc3[C@H]1N(Cc1ccccc1)C(=O)c1ccccc12	none
COc1ccccc1C=C1C(=O)NC(=S)NC1=O	none
Cc1ccc(S(=O)(=O)NP(=O)(Oc2ccccc2)Oc2ccccc2)cc1	none
O=[N+]([O-])c1cc(F)c(N2CCCCCC2)cc1N1CCNCC1	Peg3 prom inh-1 99 | Peg3 prom inh-2 97
COc1ccc(-n2nnnc2C(CCSC)N2CCC(n3c(=O)[nH]c4ccccc43)CC2)cc1 (stereo not drawn)	Peg3 prom inh-1 56, CF NFkB inh 81 (no result: LMP1 NFkB inh) | Peg3 prom inh-2 42 | CF NFkB conf 70
COc1cccc(C(c2nnnn2-c2c(C)cccc2C)N2CCC(n3c(=O)[nH]c4ccccc43)CC2)c1OC (stereo not drawn)	Peg3 prom inh-1 58 (no result: LMP1 NFkB inh) | Peg3 prom inh-2 42
COc1ccc(NC(=O)N2C[C@@H]3C[C@@H](C2)c2cccc(=O)n2C3)c(OC)c1	none
OCC12COC3c4ccccc4C(OC1)N32 (stereo not drawn)	none
COC(COC(N)=O)C1=C(N2CC2)C(=O)C(C)=C(N2CC2)C1=O (stereo not drawn)	Peg3 prom inh-1 98, CF NFkB inh 89 | Peg3 prom inh-2 97
COc1ccc(OCC#CCN2CCNCC2)cc1	none
O=c1c2ccccc2nc(CSc2ncnc3nc[nH]c23)n1-c1ccc(Cl)c(Cl)c1	Peg3 prom inh-1 60 | Peg3 prom inh-2 45
Cn1c(C(=O)O)c(CC(=O)N2CCN(Cc3ccccc3)CC2)c2ccccc21	none
CN1CCN(c2ccc(C(F)(F)F)cc2N)CC1	none
CCC1(OC(=O)CN)C(=O)OCc2c1cc1n(c2=O)Cc2cc3ccccc3nc2-1 (stereo not drawn)	Peg3 prom inh-1 84, LMP1 NFkB inh 81, CF NFkB inh 79 | Peg3 prom inh-2 73
O=[N+]([O-])c1ccc(C(=Nc2ccccc2)N2CC2)cc1	none
O=[N+]([O-])c1ccc(NC2CCN(Cc3ccccc3)CC2)c2ccncc12	Peg3 prom inh-1 67 | Peg3 prom inh-2 78
CCOC(=O)/C(CCCN(CC)CC)=N\O	none
Cc1cc(C)cc(N2C(=O)NC(=O)/C(=C\c3cccn3-c3ccc(Cl)cc3)C2=O)c1	Peg3 prom inh-1 104 | Peg3 prom inh-2 56
O=C1NC(=S)NC(=O)C1=Cc1cccn1-c1ccc(O)cc1	Peg3 prom inh-1 71, HIF-2a block 56 | Peg3 prom inh-2 49
CCOC(=O)c1c(-n2c(C)cc(C=C3C(=O)NC(=S)NC3=O)c2C)sc2c1CCCC2	Peg3 prom inh-1 109, HIF-2a block 77 | Peg3 prom inh-2 62
N#Cc1ccc(Cn2cc(C=O)c3ccccc32)cc1	Peg3 prom inh-1 74 | Peg3 prom inh-2 61
CCC(=O)c1cn(Cc2ccc(C#N)cc2)c2ccccc12	none
CC(=O)OC1(C)CC(C)C(=O)C(C(O)CC2CC(=O)NC(=O)C2)C1 (stereo not drawn)	Peg3 prom inh-1 105, HIF-2a block 77, LMP1 NFkB inh 89, Shn3 3UTR inh 95, CF NFkB inh 81 | Peg3 prom inh-2 98 | CF NFkB conf 114
O=C1NCN(c2ccccc2)C12CCN(C(c1cccs1)c1nnnn1Cc1ccccc1)CC2 (stereo not drawn)	Peg3 prom inh-1 50 (no result: LMP1 NFkB inh) | Peg3 prom inh-2 40
Cc1ccc(C)c(NP(=O)(Oc2ccccc2)Oc2ccccc2)c1	Peg3 prom inh-1 63, KKLEB cytotox -67, CF NFkB inh 97 | Peg3 prom inh-2 67
Cc1[nH]c2ccc(OC(F)(F)F)cc2c1CCNCc1cccc([N+](=O)[O-])c1	Peg3 prom inh-1 82 | Peg3 prom inh-2 58
CC(=O)OC1CC[C@]2(C#N)[C@H]3CC[C@]4(C)[C@H](C5C=CC(=O)O5)CCC4(O)C3CCC2(O)C1 (stereo partly drawn)	Peg3 prom inh-1 76 | Peg3 prom inh-2 87
COc1ccc(-n2c(/C=C/c3ccc(O)c(OC)c3)nc3ccccc3c2=O)cc1	Peg3 prom inh-1 56 | Peg3 prom inh-2 69
CC12CN3CC(C)(CN(C1)C31CCSCC1)C2=O	none
O=[N+]([O-])c1ccc(NC2CCCC2)c2ccncc12	none
Cc1noc(C)c1CC(=O)N1CCCC(N2CCN(c3ccccc3F)CC2)C1 (stereo not drawn)	none
COc1ccc(N2C(=O)CC(N3CCC(n4c(=O)[nH]c5ccccc54)CC3)C2=O)cc1 (stereo not drawn)	none
Cc1ccc2[nH]c(C)c(CCNCc3ccco3)c2c1	none
CC[C@@H](O)C[C@H]1CCC[C@@]2(C[C@@H]3OC(=O)/C=C/[C@@](C)(O)[C@@H](O)[C@H](C)[C@@H](O)[C@H](OC4CCC(N(C)C)C(C)O4)[C@@H](O)[C@](C)(O)CCCCC/C=C/[C@@H]4CC(C)(C)O[C@@]4(O)C[C@H](O2)[C@H]3C)O1 (stereo partly drawn)	Peg3 prom inh-1 89, Shn3 3UTR inh 90 | Peg3 prom inh-2 93
O=C(C[N+]12CCC(CC1)C(C(O)(c1ccccc1)c1ccccc1)C2)c1ccc(Br)cc1 (stereo not drawn)	none

Screening results (PubChem BioAssay)
